Assay outcomes: PubChem BioAssay, National Center for Advancing Translational Sciences (NCATS)
A selection: hits, their analogues and other compounds. The true share with any hit is near 2.9%.
12-LOX inh – Primary qHTS assay for inhibitors of human arachidonate 12S-lipoxygenase (ALOX12): Round 2. Polyunsaturated fatty acid lipoxygenase ALOX12 (Homo sapiens), P18054. purified 12hLO, xylenol orange hydroperoxide absorbance. actives 1.1% (n = 580,000). Potency, µM (series often up to 108 µM), usual class: inhibitors
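Purified human 12hLO (150 nM final) in 25 mM Hepes, 0.01% Triton X-100, pH 7.0 was preincubated 15 min at room temperature with compound. Then 40 uM arachidonic acid was added, 30 min. Hydroperoxide was read by Fe-XO absorbance ratio 573/405 nm.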
Pol eta inh – qHTS for Inhibitors of Polymerase Eta. DNA polymerase eta (Homo sapiens), Q9Y253. recombinant Pol eta, fluorescent DNA replication assay. Potency, µM (series often up to 114 µM), usual class: inhibitors. actives 1.2% (n = 390,000). AID 588591, 2011
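Pol eta at 10 nM preincubated with compounds 15 min at room temperature; reaction started with fluorescent substrate (50 nM final) and read kinetically at 0 and 10 min.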
PI5P4Ka inh – qHTS for Inhibitors of phosphatidylinositol 5-phosphate 4-kinase (PI5P4K). Phosphatidylinositol 5-phosphate 4-kinase type-2 alpha (Homo sapiens), P48426. PI5P4Kalpha enzyme, ADP-Glo luminescence, 60 min; active compounds read low. max response, %. actives 1.2% (n = 330,000); active = max response of -50% or lower; inconclusive = between -30% and -50%; inactive = -30% or higher; also: value at the top dose of about 77 µM
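Human PI5P4Kalpha with substrate in 0.038 M HEPES pH 7.4, 0.28 mM EGTA, 0.1% CHAPS, 5% DMSO; reaction started with 5 microM ATP (final), 60 min at room temperature. ADP formed read by ADP-Glo luminescence.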
POLI inh – qHTS for Inhibitors of Polymerase Iota | DNA polymerase iota (Homo sapiens), Q9UNA4 | Pol iota fluorescent replication assay, 10 min | Potency, µM (top dose mostly 115 µM), hits mostly inhibitors | actives 1% (n = 390,000)
Target sequence (Q9UNA4 whole entry, looked up): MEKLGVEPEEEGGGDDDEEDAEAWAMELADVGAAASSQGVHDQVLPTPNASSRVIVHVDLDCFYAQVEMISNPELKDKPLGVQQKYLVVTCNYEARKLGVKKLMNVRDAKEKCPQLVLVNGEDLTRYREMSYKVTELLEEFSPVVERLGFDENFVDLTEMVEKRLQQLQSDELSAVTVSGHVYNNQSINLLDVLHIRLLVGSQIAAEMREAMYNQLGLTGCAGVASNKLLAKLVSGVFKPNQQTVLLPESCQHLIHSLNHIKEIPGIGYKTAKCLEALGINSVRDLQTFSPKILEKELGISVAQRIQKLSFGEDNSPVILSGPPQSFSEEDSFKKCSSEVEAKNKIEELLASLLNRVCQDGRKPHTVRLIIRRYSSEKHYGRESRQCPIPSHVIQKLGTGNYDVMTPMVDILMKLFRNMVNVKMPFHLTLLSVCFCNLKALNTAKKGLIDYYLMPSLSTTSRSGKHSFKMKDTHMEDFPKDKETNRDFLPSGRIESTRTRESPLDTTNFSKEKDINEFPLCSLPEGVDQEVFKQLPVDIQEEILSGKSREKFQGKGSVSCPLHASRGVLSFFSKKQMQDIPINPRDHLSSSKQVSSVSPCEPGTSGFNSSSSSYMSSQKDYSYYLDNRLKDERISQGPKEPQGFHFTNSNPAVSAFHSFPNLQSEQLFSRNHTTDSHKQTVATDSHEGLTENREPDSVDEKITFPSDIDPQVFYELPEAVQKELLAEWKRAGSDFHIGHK
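Fluorescent replication assay read twice, at 0 min and 10 min after adding 50 nM (final) substrate. Enzyme (10 nM) and compounds were first incubated 15 min at room temperature; enzyme-free buffer wells were negative controls.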
Pol beta inh – qHTS Assay for Inhibitors of DNA Polymerase Beta | P06746 | Pol beta primer extension/strand displacement, fluorescence kinetic | Potency, µM (titrated, usually from 114 µM), most hits filed as inhibitors | actives 1.3% (n = 340,000)
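Values derive from four-parameter Hill fits of normalized kinetic data: reads at 0 and 10 min following addition of 50 nM substrate to 10 nM Pol beta preincubated 15 min with compound.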
POLK inh – qHTS for Inhibitors of Polymerase Kappa; purified Pol kappa, fluorescent DNA synthesis assay, 10 min; actives 0.53% (n = 400,000); Potency, µM (highest dose often 107 µM), usual class: inhibitors; DNA polymerase kappa (Homo sapiens), Q9UBT6
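Activity was followed as the change in fluorescence between reads at 0 and 10 min after starting the reaction with 50 nM substrate. Beforehand, 10 nM polymerase had been preincubated with compound for 15 min at room temperature.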
A number is an active result; i = inactive; ? = inconclusive; nt = not tested or not shown; [ ] = remark or other dose. Unless noted, calls follow the shape of the dose curve; as a rule, active = well fitted inhibition curve with a large enough effect; inconclusive = small, poorly fitted or top-dose-only effect, or another doubt; inactive = no such curve, though single readings can be large or run the other way.

SMILES	12-LOX inh	Pol eta inh	PI5P4Ka inh	POLI inh	Pol beta inh	POLK inh
CC1=NN(c2ccc(C)cc2C)C(=O)C1C(c1cccc(O)c1)C1C(=O)N(c2ccc(C)cc2C)N=C1C (configuration not stated)	i	i	i	1.26µM	i	i
O=[N+]([O-])c1cc(S(=O)(=O)Nc2ccccc2)ccc1Nc1ccccc1	i	?	i	?	nt	?
O=[N+]([O-])c1cc(C(F)(F)F)ccc1NC1C2CC3CC(C2)CC1C3 (configuration not stated)	i	nt	nt	nt	nt	nt
O=C(/C=C/c1cccs1)Nc1sc2c(c1C(=O)O)CCCC2	?	i	?	14µM	?	i
O=C(NCCCN1CCCC1)c1cc2cc(F)ccc2[nH]1	i	nt	nt	nt	nt	nt
Cc1nn(Cc2ccccc2)c(C)c1[C@@H]1C=C[C@@H](NC(=O)c2ccc(F)c(Cl)c2)C1	i	nt	nt	nt	nt	nt
Cc1c(NC(=O)NC(=O)c2ccc(F)cc2)c(=O)n(-c2ccccc2)n1C	i	i	i	i	i	i
O=C(/C=C/C(=O)c1ccc(Cl)cc1)c1ccccc1	2.5µM	nt	nt	nt	nt	nt
Oc1ccc(-c2nc3ccc4ccccc4c3c3c2CCC3)cc1O	2µM	i	i	?	?	i
O=C(COC(=O)/C=C/c1ccc(Br)o1)Nc1ccc2[nH]c(=O)[nH]c2c1	i	nt	nt	nt	nt	nt
CCCOc1ccc(C(=O)NC2CCCCNC2=O)cc1OCCC (configuration not stated)	i	nt	nt	nt	nt	nt
Cc1cc(C)c2oc(=O)cc(CN3CCN(CCO)CC3)c2c1	i	nt	nt	nt	nt	nt
O=c1oc2ccc3ccccc3c2cc1-c1nnc(Nc2ccccc2)s1	?	i	nt	i	i	i
COC(=O)c1c(/N=C/N(C)C)sc2c1CCN(c1ncc(C(F)(F)F)cc1Cl)C2	i	i	i	i	i	i
CC(=O)[C@]1(O)Cc2c(O)c3c(c(O)c2[C@@H](O[C@H]2C[C@H](N)[C@H](O)[C@H](C)O2)C1)C(=O)c1ccccc1C3=O	nt	14µM	i	7.9µM	14µM	27µM
N#Cc1c(N)sc2c1CCCCCC2	35µM	i	nt	i	i	i
O=c1c2cn[nH]c2[nH]c(=S)n1-c1ccccc1	6.3µM	i	i	i	i	i
O=C(CCc1nc(-c2cccnc2)no1)NCc1cccnc1-n1cncn1	i	nt	nt	nt	nt	nt
CC(C)NC(=S)NC(=O)c1ccc(-c2ccccc2)cc1	16µM	i	i	i	i	i
COc1cccc(N2C(=O)NC(=NC3CCCCC3)C23CCCN(CCC(C)C)C3)c1 (configuration not stated)	i[6.33 µM]	nt	nt	nt	nt	nt
CC(/C=N/n1c(-c2ccco2)n[nH]c1=S)=C\c1ccco1	?	?	i	?	28µM	i
COc1ccc(-c2nnc(SCC(=O)Nc3ccc(C(C)=O)cc3)nc2-c2ccc(OC)cc2)cc1	i	i	nt	i	i	i
CCCCNC(=O)c1ccc2c(c1)NC(=O)C(CS(=O)(=O)Cc1cccc(C)c1)N2 (configuration not stated)	i	?	nt	i	28µM	i
COc1cccc(OC)c1C(=O)Nc1nc(-c2ccccc2)cs1	i	i	i	i	i	i
COc1cccc(CN(C)C(=O)CCc2ncc(-c3ccc(F)cc3)o2)c1OC	i	nt	nt	nt	nt	nt
SMILES	12-LOX inh	Pol eta inh	PI5P4Ka inh	POLI inh	Pol beta inh	POLK inh
CCSc1nnc(N2C(=O)c3ccc(C(=O)c4ccc(C(=O)O)cc4)cc3C2=O)s1	?	i	-85	i	i	i
S=c1[nH]nc(-c2cccc(Cl)c2)n1/N=C/c1ccco1	nt	?	?	?	?	i
Cc1cc(C(=O)C(C)Cl)c(C)n1Cc1ccco1 (configuration not stated)	i	70.8µM	?	15.8µM	?	?
NC(=S)N/N=C/c1ccc(-c2ccc([N+](=O)[O-])cc2)o1	32µM	i	-56	i	i	i
N#CC1=C(N)SC(N)=C(C#N)C1c1c(Cl)cccc1Cl	?	i	-65	?	i	i
O=C1CSC(=S)N1/N=C/c1ccc(O)c(O)c1O	nt	0.708µM	-95.3	i	0.316µM	0.708µM
Cn1cc(-c2cc3n(n2)CCCN3C(=O)CCC(=O)N2CCCC2)c2ccccc21	i	nt	nt	nt	nt	nt
O=C(C=Cc1ccccc1Cl)c1ccccc1	i	?	i	?	nt	i
O=C1C=C(C2OC(CO)C(O)C2O)C(=O)N1 (configuration not stated)	i	i	-53.7	i	nt	i
COc1ccccc1Oc1c(C)oc2cc(OC(=O)C3CC3)ccc2c1=O	i	nt	nt	nt	nt	nt
O=Cc1cc(N=Nc2ccc(S(=O)(=O)O)cc2)ccc1O	i	i	-76	?	nt	?
O=C(O)C/C(=C/c1ccc(Br)s1)c1nc2ccccc2o1	i	nt	nt	nt	nt	nt
O=C(O)CNc1ccc(S(=O)(=O)C(F)(F)F)cc1[N+](=O)[O-]	3.98µM	i	i	i	i	i
O=C(O)/C=C\c1cccc(-n2nnnc2SCc2ccccc2F)c1	i	i	-83.4	i	i	i
CCOC(=O)N1CCC(N2CCN(c3cc(C)ccc3C)CC2)CC1	6.3µM	i	nt	?	i	i
COc1ccc(Cc2nc3c4c(C)c(C)n(CCO)c4ncn3n2)cc1OC	i	nt	nt	nt	nt	nt
COc1cc(/C=C2/C(=O)N(c3ccc([N+](=O)[O-])cc3)N=C2N2CCOCC2)ccc1O	i	?	i	0.89µM	i	i
COc1ccc(CN2C(=O)Cc3c2nc(N)c2c(N)nc(N4CCOCC4)c(C#N)c32)cc1	?	?	?	7.9µM	i	i
O=C(N/N=C\C=C\c1ccc([N+](=O)[O-])o1)c1cccs1	i	50.1µM	?	5.01µM	31.6µM	79.4µM
O=C(c1nn(Cc2ccccc2)c(=O)c2ccccc12)N1CCc2ccccc21	i	nt	nt	nt	nt	nt
c1ccc2oc(-c3ccn[nH]3)cc2c1	i	i	i	i	i	i
COc1ccccc1C(=O)NC[C@@H]1C=C(C)[C@H](Cc2nc3ccncc3[nH]2)C[C@H]1C(C)C	i	nt	nt	nt	nt	nt
COc1ccc(Nc2nc(N)c(C(=O)c3ccc(Br)cc3)s2)cc1	i	nt	nt	nt	nt	nt
CC(=O)Nc1ccc(-c2csc(NC(C)(C)C)n2)cc1	10µM	nt	nt	nt	nt	nt
CC1CC1c1ccc(/C=C/C(=O)N(Cc2ccccc2)C2CC2)o1 (configuration not stated)	8.91µM	nt	nt	nt	nt	nt
SMILES	12-LOX inh	Pol eta inh	PI5P4Ka inh	POLI inh	Pol beta inh	POLK inh
COc1ccc(/C=C/c2nc(C#N)c(NCc3ccc4c(c3)OCO4)o2)cc1OC	i	nt	nt	nt	nt	nt
Cc1ccc(NC(=O)CN2C(=O)S/C(=C\c3cc(C)n(-c4cccc(C(=O)O)c4)c3C)C2=O)cc1	?	56µM	i	?	45µM	i
O=C(CCc1ccsc1)N(Cc1ccco1)C1CC1	15.8µM	nt	nt	nt	nt	nt
CC(=O)c1sc2nc(SCC(=O)NCCc3ccccc3)[nH]c(=O)c2c1C	i	i	i	i	i	i
O=C(Nc1ccccc1)N[C@H]1[C@H](O)[C@@H](N2CCN(c3ccccc3)CC2)[C@@H]2OC[C@H]1O2	112µM	nt	nt	nt	nt	nt
COc1ccccc1NCC(=O)c1ccc(Cl)cc1	?	?	i	i	89.1µM	i
